Holding throughout (experiment): DAPPL (digital affinity profiling via proximity ligation, sequencing); 10 mM Tris-HCl pH 7.5, 50 mM NaCl, 1 mM DTT, 4% glycerol, room temperature, 30 min; GST-TFs on glutathione beads, 16-mer random dsDNA library, 0.1% formaldehyde crosslink after washing; high values mean tight binding
What all share (conditions): protein: recombinant; tags: N-terminal GST; dsDNA, one strand shown

The target in one test is T1, FLI1 (Homo sapiens, UniProt Q01543 1-452).
T1 sequence: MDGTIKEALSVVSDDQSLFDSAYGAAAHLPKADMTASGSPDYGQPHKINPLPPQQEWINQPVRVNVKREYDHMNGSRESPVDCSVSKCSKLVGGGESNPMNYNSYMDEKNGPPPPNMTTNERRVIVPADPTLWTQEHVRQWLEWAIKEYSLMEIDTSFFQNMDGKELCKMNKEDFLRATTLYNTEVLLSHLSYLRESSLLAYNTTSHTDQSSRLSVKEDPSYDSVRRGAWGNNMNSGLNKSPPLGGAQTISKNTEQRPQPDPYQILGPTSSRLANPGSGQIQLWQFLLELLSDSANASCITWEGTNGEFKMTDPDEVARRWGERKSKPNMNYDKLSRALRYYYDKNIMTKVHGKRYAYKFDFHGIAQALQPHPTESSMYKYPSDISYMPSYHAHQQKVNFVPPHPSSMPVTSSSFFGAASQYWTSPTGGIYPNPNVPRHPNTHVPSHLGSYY
The method in brief: (§1)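 Pools of DNA-barcoded human transcription factors, expressed in yeast as GST fusions on glutathione beads and combined with a tag-only sample, were incubated with 200 nmole of a 16-mer random double-stranded DNA library. Incubation took 30 min at room temperature in Tris/NaCl/DTT/glycerol buffer and was followed by washing, 0.1% formaldehyde crosslinking, proximity ligation (BsaI/T4 ligase, 1 h, 37 °C), PCR amplification and sequencing on an Illumina NextSeq500. Binding signal is the ratio of a hexamer's read frequency for a factor to its frequency for the tag-only sample.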

For the next test, the target named is T2, GABPA (Homo sapiens, UniProt Q06546 1-454).
T2 sequence: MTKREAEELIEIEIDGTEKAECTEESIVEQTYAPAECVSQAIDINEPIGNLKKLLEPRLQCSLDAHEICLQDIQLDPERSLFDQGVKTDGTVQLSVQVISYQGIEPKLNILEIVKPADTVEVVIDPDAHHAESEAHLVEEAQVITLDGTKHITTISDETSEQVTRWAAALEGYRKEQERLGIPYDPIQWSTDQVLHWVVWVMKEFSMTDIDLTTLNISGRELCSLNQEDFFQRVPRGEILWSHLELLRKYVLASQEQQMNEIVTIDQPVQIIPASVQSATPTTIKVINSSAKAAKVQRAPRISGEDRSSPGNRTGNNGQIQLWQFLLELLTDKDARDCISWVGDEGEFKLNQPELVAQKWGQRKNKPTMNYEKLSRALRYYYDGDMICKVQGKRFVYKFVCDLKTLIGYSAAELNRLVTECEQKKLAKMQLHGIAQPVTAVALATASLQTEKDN
The method in brief:
as §1

For the next test, the target named is T3, ERG (Homo sapiens, UniProt P11308 1-479).
T3 sequence: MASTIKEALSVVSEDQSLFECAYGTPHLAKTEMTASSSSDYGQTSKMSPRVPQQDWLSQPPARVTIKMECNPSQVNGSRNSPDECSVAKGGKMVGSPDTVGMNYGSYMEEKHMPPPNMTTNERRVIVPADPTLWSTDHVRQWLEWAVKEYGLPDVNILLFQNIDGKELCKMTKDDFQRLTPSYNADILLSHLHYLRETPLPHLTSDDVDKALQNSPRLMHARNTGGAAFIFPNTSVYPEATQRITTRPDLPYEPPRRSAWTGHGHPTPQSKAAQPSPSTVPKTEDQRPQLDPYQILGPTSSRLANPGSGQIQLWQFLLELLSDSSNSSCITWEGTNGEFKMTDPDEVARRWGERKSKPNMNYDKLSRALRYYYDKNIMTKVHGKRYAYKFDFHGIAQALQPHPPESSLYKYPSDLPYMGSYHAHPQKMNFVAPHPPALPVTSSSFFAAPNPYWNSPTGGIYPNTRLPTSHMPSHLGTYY
The method in brief:
as §1

A further test has as its target ELF1 (Homo sapiens, UniProt P32519 1-619). The method in brief: as §1
In the next test the target is T4, EHF (Homo sapiens, UniProt Q9NZC4 1-300).
T4 sequence: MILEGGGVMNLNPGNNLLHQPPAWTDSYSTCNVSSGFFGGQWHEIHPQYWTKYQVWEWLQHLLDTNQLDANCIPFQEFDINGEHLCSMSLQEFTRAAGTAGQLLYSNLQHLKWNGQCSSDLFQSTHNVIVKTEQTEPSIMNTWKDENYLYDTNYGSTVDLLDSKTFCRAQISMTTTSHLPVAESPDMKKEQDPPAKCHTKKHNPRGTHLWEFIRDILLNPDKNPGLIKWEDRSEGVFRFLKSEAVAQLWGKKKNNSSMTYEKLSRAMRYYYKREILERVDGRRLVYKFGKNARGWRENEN
The method in brief: as §1

In the next test the target is SPIB (Homo sapiens, UniProt Q01892 1-262). The method in brief:
as §1

The next test concerns the target ETV5 (Homo sapiens, UniProt P41161 1-510). The method in brief: as §1
A further test has as its target T5, SPIC (Homo sapiens, UniProt Q8N5J4 1-248).
T5 sequence: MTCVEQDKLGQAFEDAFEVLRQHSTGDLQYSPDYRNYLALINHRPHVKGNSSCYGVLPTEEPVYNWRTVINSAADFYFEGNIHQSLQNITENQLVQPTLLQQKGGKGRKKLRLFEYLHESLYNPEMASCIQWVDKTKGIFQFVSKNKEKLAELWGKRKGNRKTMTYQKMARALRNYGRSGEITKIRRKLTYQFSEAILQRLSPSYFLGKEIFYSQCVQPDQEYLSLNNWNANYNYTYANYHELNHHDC
The method in brief: as §1

For the next test, the target named is ELF4 (Homo sapiens, UniProt Q99607 1-663). The method in brief:
as §1

A further test concerns the target ETV1 (Homo sapiens, UniProt P50549 1-477). The method in brief: as §1
The target in a further test is T6, ERF (Homo sapiens, UniProt P50548 1-548).
T6 sequence: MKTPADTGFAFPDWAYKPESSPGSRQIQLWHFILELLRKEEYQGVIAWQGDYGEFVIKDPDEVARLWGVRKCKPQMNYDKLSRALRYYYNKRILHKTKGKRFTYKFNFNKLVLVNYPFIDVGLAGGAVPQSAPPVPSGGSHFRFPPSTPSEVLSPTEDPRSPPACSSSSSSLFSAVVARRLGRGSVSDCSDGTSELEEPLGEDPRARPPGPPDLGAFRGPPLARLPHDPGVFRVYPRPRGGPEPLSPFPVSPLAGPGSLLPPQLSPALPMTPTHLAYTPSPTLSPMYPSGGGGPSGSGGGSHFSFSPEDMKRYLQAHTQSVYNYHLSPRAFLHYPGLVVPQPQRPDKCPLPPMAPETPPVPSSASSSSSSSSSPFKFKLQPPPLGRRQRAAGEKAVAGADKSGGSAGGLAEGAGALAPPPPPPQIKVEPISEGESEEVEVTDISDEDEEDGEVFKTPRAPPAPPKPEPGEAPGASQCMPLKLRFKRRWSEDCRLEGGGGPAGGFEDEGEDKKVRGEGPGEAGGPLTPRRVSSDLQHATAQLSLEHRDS
The method in brief:
as §1

For another test, the target named is T7, ETV3L (Homo sapiens, UniProt Q6ZN32 1-361).
T7 sequence: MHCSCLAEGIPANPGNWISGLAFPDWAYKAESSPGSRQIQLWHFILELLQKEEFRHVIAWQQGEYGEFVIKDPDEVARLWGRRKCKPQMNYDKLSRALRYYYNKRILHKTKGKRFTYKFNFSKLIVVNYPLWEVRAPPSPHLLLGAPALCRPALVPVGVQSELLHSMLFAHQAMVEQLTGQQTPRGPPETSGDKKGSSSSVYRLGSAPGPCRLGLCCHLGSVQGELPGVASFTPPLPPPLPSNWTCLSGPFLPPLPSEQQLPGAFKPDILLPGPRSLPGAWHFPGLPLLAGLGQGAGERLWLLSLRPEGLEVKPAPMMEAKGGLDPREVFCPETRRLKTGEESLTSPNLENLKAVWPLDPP
The method in brief:
as §1

The next test addresses T8, ETS2 (Homo sapiens, UniProt P15036 1-469).
T8 sequence: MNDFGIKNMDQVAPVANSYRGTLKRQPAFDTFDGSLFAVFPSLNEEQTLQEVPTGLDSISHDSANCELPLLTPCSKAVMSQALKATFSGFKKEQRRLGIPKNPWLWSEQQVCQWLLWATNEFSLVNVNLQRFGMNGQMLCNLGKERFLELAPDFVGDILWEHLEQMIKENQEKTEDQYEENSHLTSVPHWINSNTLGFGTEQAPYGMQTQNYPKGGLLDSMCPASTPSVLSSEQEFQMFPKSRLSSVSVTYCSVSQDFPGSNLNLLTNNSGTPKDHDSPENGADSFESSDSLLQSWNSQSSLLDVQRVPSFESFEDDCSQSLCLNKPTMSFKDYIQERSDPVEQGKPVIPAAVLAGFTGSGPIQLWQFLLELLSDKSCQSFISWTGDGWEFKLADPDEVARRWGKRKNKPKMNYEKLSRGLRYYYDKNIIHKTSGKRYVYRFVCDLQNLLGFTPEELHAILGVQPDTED
The method in brief:
as §1

The next test concerns the target T9, ETV3 (Homo sapiens, UniProt P41162-2 1-143).
T9 sequence: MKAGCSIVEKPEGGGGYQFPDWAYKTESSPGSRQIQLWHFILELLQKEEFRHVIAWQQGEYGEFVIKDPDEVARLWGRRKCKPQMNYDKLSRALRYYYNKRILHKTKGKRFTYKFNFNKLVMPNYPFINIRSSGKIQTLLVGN
The method in brief: as §1

In a further test the target is ETV6 (Homo sapiens, UniProt P41212 1-452). The method in brief: as §1
ETV6, sequence (P41212 whole entry): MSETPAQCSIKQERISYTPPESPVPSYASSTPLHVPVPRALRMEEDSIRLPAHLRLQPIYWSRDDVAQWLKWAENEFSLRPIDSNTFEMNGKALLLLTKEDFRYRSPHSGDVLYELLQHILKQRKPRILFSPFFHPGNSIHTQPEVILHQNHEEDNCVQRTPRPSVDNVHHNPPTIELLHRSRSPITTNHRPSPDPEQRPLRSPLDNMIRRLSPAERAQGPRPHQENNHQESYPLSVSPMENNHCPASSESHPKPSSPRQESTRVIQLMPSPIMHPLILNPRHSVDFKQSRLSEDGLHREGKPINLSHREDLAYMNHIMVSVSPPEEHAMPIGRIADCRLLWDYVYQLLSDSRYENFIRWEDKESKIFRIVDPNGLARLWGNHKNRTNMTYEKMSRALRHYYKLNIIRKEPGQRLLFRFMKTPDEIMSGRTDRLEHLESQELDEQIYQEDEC
The next test addresses T10, FEV (Homo sapiens, UniProt Q99581 1-238).
T10 sequence: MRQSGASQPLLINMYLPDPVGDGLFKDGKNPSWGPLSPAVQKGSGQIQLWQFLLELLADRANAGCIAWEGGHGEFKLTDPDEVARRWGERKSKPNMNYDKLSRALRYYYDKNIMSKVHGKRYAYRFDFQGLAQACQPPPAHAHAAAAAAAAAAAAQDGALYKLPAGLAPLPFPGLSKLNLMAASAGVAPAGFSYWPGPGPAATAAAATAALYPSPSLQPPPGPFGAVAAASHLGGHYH
The method in brief: as §1

ETV5, sequence (P41161 whole entry): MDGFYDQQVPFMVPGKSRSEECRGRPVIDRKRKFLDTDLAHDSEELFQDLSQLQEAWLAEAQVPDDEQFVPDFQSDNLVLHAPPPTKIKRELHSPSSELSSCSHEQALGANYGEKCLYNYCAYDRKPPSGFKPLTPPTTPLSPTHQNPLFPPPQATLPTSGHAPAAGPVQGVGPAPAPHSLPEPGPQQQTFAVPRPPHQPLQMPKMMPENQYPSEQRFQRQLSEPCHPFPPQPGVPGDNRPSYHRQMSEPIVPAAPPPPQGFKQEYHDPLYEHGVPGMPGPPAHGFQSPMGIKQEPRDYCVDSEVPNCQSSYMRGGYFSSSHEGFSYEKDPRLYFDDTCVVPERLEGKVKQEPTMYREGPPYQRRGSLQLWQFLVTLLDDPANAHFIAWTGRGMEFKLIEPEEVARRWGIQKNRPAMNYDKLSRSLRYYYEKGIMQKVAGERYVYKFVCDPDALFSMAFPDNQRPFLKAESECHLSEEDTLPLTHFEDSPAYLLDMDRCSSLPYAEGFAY
ELF4, sequence (Q99607 whole entry): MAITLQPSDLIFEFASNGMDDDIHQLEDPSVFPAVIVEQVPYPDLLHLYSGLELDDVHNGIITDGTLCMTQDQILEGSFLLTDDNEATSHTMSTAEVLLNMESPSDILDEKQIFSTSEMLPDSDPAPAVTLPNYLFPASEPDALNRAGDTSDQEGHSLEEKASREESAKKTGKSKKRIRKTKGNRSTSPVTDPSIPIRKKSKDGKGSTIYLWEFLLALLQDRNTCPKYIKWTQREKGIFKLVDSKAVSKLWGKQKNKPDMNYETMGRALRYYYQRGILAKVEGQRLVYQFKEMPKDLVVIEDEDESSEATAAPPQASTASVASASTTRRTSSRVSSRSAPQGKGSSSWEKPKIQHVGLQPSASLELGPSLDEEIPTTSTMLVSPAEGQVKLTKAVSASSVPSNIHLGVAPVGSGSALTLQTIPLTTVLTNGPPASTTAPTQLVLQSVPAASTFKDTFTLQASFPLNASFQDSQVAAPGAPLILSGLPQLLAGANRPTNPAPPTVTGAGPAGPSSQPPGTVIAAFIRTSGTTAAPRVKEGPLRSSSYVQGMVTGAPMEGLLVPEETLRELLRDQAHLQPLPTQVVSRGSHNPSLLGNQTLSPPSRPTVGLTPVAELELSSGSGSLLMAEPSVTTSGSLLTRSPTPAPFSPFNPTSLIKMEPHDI
ELF1, sequence (P32519 whole entry): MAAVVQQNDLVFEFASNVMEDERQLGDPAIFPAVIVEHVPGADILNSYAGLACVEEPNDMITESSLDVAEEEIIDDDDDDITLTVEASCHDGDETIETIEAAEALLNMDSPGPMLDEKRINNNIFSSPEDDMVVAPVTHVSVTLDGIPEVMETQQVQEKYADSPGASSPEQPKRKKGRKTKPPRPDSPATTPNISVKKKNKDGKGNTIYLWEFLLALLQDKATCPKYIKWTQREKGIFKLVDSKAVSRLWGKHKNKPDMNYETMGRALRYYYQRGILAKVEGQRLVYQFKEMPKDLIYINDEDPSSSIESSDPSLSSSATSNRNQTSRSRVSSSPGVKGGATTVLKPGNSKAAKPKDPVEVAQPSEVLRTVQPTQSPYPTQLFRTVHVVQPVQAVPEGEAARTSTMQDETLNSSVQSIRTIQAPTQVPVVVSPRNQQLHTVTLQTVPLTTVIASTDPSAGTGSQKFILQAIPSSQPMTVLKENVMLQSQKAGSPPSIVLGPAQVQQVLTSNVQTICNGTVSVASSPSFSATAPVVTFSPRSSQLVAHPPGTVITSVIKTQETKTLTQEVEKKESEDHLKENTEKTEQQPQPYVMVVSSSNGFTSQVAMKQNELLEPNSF
SPIB, sequence (Q01892 whole entry): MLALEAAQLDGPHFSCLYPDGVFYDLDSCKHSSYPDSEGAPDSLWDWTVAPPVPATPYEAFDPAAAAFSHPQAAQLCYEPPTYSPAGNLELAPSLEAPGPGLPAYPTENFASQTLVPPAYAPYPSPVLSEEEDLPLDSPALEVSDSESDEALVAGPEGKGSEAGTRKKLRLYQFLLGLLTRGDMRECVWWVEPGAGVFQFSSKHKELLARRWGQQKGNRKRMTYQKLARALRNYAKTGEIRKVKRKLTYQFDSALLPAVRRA
ETV1, sequence (P50549 whole entry): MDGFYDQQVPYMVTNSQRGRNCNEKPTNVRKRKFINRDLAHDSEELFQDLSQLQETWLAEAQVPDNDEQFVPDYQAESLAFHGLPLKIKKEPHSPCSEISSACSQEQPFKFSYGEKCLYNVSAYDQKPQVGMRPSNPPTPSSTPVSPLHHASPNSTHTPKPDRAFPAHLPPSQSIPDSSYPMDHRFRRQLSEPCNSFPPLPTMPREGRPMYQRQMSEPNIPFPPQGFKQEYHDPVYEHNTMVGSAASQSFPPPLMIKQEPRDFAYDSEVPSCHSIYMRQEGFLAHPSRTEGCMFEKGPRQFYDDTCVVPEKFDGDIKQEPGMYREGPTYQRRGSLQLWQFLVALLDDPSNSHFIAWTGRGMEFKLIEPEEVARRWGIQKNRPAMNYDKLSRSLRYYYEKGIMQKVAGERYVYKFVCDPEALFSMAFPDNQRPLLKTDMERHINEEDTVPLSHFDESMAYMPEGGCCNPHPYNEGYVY

With TCGCTG, the binding signal in the test with FLI1 is 1.02 fold enrichment (6-mer frequency, TF over GST control); with GABPA, 1.01 fold enrichment (6-mer frequency, TF over GST control); with ERG, 1.02 fold enrichment (6-mer frequency, TF over GST control); with ELF1 it was 1.05 fold enrichment (6-mer frequency, TF over GST control); with EHF, 1.1 fold enrichment (6-mer frequency, TF over GST control); with SPIB, 1.22 fold enrichment (6-mer frequency, TF over GST control). The binding signal in the test with ETV5 is 1.11 fold enrichment (6-mer frequency, TF over GST control); in the test with SPIC, 1.19 fold enrichment (6-mer frequency, TF over GST control); in the test with ELF4, 1.05 fold enrichment (6-mer frequency, TF over GST control); in the test with ETV1, 1.15 fold enrichment (6-mer frequency, TF over GST control); with ERF it was 1.16 fold enrichment (6-mer frequency, TF over GST control); with ETV3L, 1.05 fold enrichment (6-mer frequency, TF over GST control). Further, the binding signal with ETS2 is 1.12 fold enrichment (6-mer frequency, TF over GST control); with ETV3 it was 1.13 fold enrichment (6-mer frequency, TF over GST control).
Consider GGCTCG, for which the binding signal in the test with FLI1 is 1.06 fold enrichment (6-mer frequency, TF over GST control); with GABPA it was 1.02 fold enrichment (6-mer frequency, TF over GST control); in the test with ERG, 1.02 fold enrichment (6-mer frequency, TF over GST control); with ELF1 it was 1.05 fold enrichment (6-mer frequency, TF over GST control); with SPIB, 1.12 fold enrichment (6-mer frequency, TF over GST control); in the test with ETV5, 1.01 fold enrichment (6-mer frequency, TF over GST control). The binding signal with SPIC is 1.12 fold enrichment (6-mer frequency, TF over GST control); in the test with ELF4 it was 1.06 fold enrichment (6-mer frequency, TF over GST control); in the test with ETV1, 1.01 fold enrichment (6-mer frequency, TF over GST control); in the test with ETV3L, 1.09 fold enrichment (6-mer frequency, TF over GST control); with ETV6, 1.06 fold enrichment (6-mer frequency, TF over GST control).
Turning to CGCTGG, the binding signal was 1.05 fold enrichment (6-mer frequency, TF over GST control) with FLI1; 1.03 fold enrichment (6-mer frequency, TF over GST control) with ERG; 1.08 fold enrichment (6-mer frequency, TF over GST control) with ELF1; 1 fold enrichment (6-mer frequency, TF over GST control) with EHF; 1.01 fold enrichment (6-mer frequency, TF over GST control) with SPIB; 1.02 fold enrichment (6-mer frequency, TF over GST control) with FEV. The binding signal is 1 fold enrichment (6-mer frequency, TF over GST control) with ETV5; 1.01 fold enrichment (6-mer frequency, TF over GST control) with SPIC; 1.02 fold enrichment (6-mer frequency, TF over GST control) with ELF4; 1.05 fold enrichment (6-mer frequency, TF over GST control) with ERF; 1.03 fold enrichment (6-mer frequency, TF over GST control) with ETV3L; 1.1 fold enrichment (6-mer frequency, TF over GST control) with ETS2. Moreover, the binding signal with ETV3 is 1.12 fold enrichment (6-mer frequency, TF over GST control).

For the origin of these results see article PMC7862700, “An all-to-all approach to the identification of sequence-specific readers for epigenetic DNA modifications on cytosine”.
